Test results taken from PubChem BioAssay.
The source made the active and inactive calls.

Assays:
[1] = E. coli DRC41 culture turbidity changes, primary screen, E. coli filamentation inducer project, strain DRC41, OD650, 48 h (AID 1152);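 further: E. coli MC1000 strain DRC41 lacking acrAB efflux pump and sulA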; conditions: E. coli DRC41 (acrAB sulA), higher = more signal, called active from +8 up or from −8 down
[2] = small-molecule binders of probe aLefty1, primary screen, biochemical, small-molecule microarray, 635/667 nm fluorescence (AID 1153); conditions: higher = more signal;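 further: score merges spot fluorescence with signal-to-noise ratio from the scanned slide images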
[3] = PSAC antagonists in infected red cells, primary screen, cell-based, P. falciparum Indochina, OD700, 1 h (AID 1154); conditions: P. falciparum Indochina infected RBC osmotic lysis, higher = more signal, called active from +8 up or from −8 down
[4] = PSAC antagonists in infected red cells, primary screen, cell-based, P. falciparum Indochina, OD700, 2 h (AID 1155);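 further: lysis reports solute entry through the parasite surface anion channel PSAC; channel blockers reduce lysis of infected cells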; conditions: P. falciparum Indochina infected erythrocytes, osmotic lysis OD700; higher = more signal, called active from +8 up or from −8 down
[5] = osmotic lysis modulators in infected erythrocytes, primary screen, PSAC antagonist project, cell-based, P. falciparum Indochina, OD700, 3 h (AID 1156); conditions: higher = more signal, called active from +8 up or from −8 down
[6] = PSAC antagonists in infected red cells, primary screen, cell-based, P. falciparum Indochina, OD700, 18 h (AID 1157); conditions: P. falciparum Indochina infected erythrocytes, osmotic lysis OD700, 18 h; higher = more signal, called active from +8 up or from −8 down
[7] = modulators of S6 phosphorylation in cells, primary screen, cell-based, A549, cytoblot, luminescence, serum-stimulated (AID 1158); conditions: A549 phospho-S6 cytoblot, 5 h, higher = more signal;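 further: serum-stimulated A549 lung adenocarcinoma cells; signal is phosphorylated S6 detected by cytoblot immunostaining with HRP secondary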
[8] = biological target: NADPH oxidase 2 (Homo sapiens) (UniProt P04839); experiment: NOX2-dependent H2O2 signal modulators, primary screen, NOX inhibitor project, cell-based, HEK293-NOX2, PMA-stimulated, Amplex Red fluorescence (AID 1159); conditions: 45 min, higher = more signal, called active from +8 up or from −8 down; further: test concentration not given here
[9] = biological target: NADPH oxidase 4 (Homo sapiens) (UniProt Q9NPH5); experiment: NOX4-dependent H2O2 signal modulators, primary screen, NOX inhibitor project, cell-based, HEK293-NOX4, tetracycline-induced, Amplex Red fluorescence (AID 1160); conditions: 45 min, higher = more signal, called active from +8 up or from −8 down
[10] = biological target: NADPH oxidase 5 (Homo sapiens) (UniProt Q96PH1); experiment: NOX5-dependent H2O2 signal modulators, primary screen, NOX inhibitor project, cell-based, HEK293-NOX5, Amplex Red fluorescence (AID 1161); conditions: HEK293-NOX5, ionomycin, 45 min, higher = more signal
[11] = A549 cell viability effects, profiling panel, calcein-AM fluorescence, 48 h, basal (AID 1162); conditions: higher = more signal; further: test concentration not given here
[12] = adipocyte viability effects, profiling panel, cell-based, 3T3-L1 adipocytes, calcein-AM fluorescence, 48 h, basal (AID 1163); conditions: 3T3-L1 adipocytes viability, higher = more signal; further: test concentration not given here
[13] = HepG2 cell viability effects, profiling panel, calcein-AM fluorescence, 48 h, basal (AID 1164); conditions: higher = more signal; further: test concentration not given here
[14] = MM1S cell viability effects, profiling panel, calcein-AM fluorescence, 48 h, basal (AID 1165); conditions: higher = more signal;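 further: viability of MM1S multiple myeloma cells under basal unstimulated conditions; test concentration not given here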
[15] = basal RPMI8226 viability, no added stimulus, profiling panel, cell-based, calcein-AM fluorescence, 48 h, PK04 Diversity Set (AID 1166); conditions: RPMI8226 myeloma viability, higher = more signal;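 further: cells grown under basal conditions without added stimulus; test concentration not given here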
[16] = basal HepG2 mitochondrial membrane potential changes, profiling panel, cell-based, JC-1 fluorescence, 24 h, 100 nL compound (AID 1167); conditions: higher = more signal; further: test concentration not given here
[17] = basal 3T3-L1 adipocyte mitochondrial potential changes, profiling panel, cell-based, JC-1 fluorescence, 3T3-L1 adipocytes, 24 h, 100 nL compound (AID 1168); conditions: JC-1 mitochondrial fluorescence, higher = more signal, called active from +8 up or from −8 down; further: test concentration not given here
[18] = basal RPMI8226 mitochondrial membrane potential changes, profiling panel, cell-based, JC-1 fluorescence, 24 h, 100 nL compound (AID 1169); conditions: RPMI8226 myeloma, JC-1 mitochondrial potential fluorescence, higher = more signal; further: test concentration not given here
[19] = basal MM1S mitochondrial membrane potential changes, profiling panel, cell-based, JC-1 fluorescence, 24 h, 100 nL compound (AID 1170); conditions: higher = more signal; further: test concentration not given here
[20] = A549 lung cancer cell viability effects, profiling panel, resazurin fluorescence, 24 h, PK04 Diversity Set (AID 1171); conditions: higher = more signal, called active from +8 up or from −8 down; further: test concentration not given here

Sequence of NADPH oxidase 2 (Homo sapiens) (P04839 whole entry, looked up): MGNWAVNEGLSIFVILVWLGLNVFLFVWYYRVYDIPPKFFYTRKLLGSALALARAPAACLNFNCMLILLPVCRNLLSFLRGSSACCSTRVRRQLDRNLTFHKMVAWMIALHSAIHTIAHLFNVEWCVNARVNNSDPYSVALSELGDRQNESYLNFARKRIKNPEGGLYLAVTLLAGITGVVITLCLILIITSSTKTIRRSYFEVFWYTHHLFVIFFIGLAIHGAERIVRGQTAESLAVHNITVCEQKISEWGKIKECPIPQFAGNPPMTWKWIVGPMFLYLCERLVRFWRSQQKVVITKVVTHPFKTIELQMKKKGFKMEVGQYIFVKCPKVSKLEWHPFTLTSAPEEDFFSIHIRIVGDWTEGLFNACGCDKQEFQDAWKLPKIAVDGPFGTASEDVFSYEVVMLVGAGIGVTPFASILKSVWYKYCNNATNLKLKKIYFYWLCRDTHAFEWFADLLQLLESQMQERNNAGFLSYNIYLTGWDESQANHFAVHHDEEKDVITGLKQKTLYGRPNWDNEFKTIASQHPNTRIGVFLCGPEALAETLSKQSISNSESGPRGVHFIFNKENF
Sequence of NADPH oxidase 5 (Homo sapiens) (Q96PH1 whole entry, looked up): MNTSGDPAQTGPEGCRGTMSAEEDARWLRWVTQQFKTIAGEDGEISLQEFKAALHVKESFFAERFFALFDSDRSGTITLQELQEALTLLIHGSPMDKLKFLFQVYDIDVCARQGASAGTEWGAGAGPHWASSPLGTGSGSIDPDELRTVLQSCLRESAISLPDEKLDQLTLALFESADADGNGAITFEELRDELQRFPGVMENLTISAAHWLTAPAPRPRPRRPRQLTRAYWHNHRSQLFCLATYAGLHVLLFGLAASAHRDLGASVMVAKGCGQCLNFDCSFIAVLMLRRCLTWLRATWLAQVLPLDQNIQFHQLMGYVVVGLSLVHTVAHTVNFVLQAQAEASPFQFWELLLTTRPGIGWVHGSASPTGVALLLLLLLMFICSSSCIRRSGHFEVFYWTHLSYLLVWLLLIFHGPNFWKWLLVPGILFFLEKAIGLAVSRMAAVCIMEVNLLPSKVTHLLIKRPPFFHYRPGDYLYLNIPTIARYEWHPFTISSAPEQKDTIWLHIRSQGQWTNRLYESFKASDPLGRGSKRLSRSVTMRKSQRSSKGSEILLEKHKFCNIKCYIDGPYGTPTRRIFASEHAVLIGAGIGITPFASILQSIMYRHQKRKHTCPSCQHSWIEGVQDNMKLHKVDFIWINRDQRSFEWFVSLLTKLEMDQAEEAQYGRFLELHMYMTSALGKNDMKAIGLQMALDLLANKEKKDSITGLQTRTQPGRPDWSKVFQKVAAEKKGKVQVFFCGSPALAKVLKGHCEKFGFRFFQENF
Sequence of NADPH oxidase 4 (Homo sapiens) (Q9NPH5 whole entry, looked up): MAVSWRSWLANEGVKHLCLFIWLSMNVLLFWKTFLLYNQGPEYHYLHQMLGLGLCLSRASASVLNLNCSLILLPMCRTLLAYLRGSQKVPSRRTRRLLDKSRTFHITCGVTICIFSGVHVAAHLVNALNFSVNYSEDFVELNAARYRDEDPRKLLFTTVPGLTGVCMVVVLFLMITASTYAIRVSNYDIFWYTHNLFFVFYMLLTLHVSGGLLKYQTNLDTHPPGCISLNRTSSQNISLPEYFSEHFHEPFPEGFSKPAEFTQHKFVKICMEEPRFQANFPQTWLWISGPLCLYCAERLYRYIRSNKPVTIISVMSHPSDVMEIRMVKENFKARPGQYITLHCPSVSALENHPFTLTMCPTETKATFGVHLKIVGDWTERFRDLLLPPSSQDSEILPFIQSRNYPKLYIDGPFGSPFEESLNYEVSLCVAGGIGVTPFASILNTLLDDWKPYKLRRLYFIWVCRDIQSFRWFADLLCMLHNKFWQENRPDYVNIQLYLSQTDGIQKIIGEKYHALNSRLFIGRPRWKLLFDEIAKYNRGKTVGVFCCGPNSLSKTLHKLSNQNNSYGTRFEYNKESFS

SMILES | z-score [1] | composite z-score [2] | z-score [3] | z-score [4] | z-score [5] | z-score [6] | z-score [7] | z-score [8] | z-score [9] | z-score [10] | z-score [11] | z-score [12] | z-score [13] | z-score [14] | z-score [15] | z-score [16] | z-score [17] | z-score [18] | z-score [19] | z-score [20]
CC(C)C(=C=CC[C@@H](O)c1ccccc1OCCO)CCO | 0.351 (inactive) | -0.0501 | 1.95 (inactive) | 0.63 (inactive) | -1.33 (inactive) | 0.428 (inactive) | 0.278 | 0.729 (inactive) | 0.147 (inactive) | -2.06 | 0.855 | -1.23 | -0.902 | -0.314 | 0.168 | -1.03 | 0.235 (inactive) | 0.719 | -0.0293 | 0.215 (inactive)
CC(C)(C)OC(=O)CC[C@@]12N=C(c3ccc(OCCCO)cc3)O[C@@H]1c1ccccc1N(CCS(=O)(=O)c1ccccc1)C2=O | 0.864 (inactive) | 0.334 | 30.9 (active) | 27.6 (active) | 3.49 (inactive) | 8.22 (active) | 1.84 | -0.619 (inactive) | 0.801 (inactive) | -2.14 | 2.14 | 0.828 | 0.116 | -1.6 | -0.72 | 0.741 | 3.28 (inactive) | -0.814 | -1.13 | -1.91 (inactive)
CC(C)(C)OC(=O)CC[C@@]1(C(=O)NCC(O)CO)N=C(c2ccc(OCCCO)cc2)O[C@@H]1c1ccccc1N=[N+]=[N-] (stereo not given in full) | 1.99 (inactive) | 0.379 | 31.9 (active) | 28.4 (active) | 3.82 (inactive) | 7.71 (inactive) | 0.123 | -2.77 (inactive) | 1.03 (inactive) | -1.85 | 1.79 | -0.309 | 1.34 | -0.312 | 0.0549 | 1.73 | 2.9 (inactive) | 0.11 | -0.884 | 0.642 (inactive)
COC(=O)c1c(CC[C@@H](CO)NC(=O)N2CCC[C@H]2Cn2cc(-c3ccccn3)nn2)oc(C(C)=O)c1C(=O)OC | 1.04 (inactive) | -0.101 | 1.58 (inactive) | -0.448 (inactive) | -0.315 (inactive) | -0.741 (inactive) | 0.882 | -2.6 (inactive) | -1.44 (inactive) | -1.84 | -0.204 | 1 | -1.02 | 0.208 | 1.18 | -0.443 | -0.922 (inactive) | 0.859 | -0.475 | 0.133 (inactive)
CCCCN1CC=CC23O[C@@H]4/C=C\CCC(C)OC(=O)C4[C@H]2C(=O)N(CCCCCO)[C@@H]3C1=O (stereo not given in full) | 0.119 (inactive) | -0.147 | 1.03 (inactive) | -0.0101 (inactive) | -0.0712 (inactive) | 0.406 (inactive) | 0.002 | 0.395 (inactive) | -0.022 (inactive) | 1.21 | -0.143 | 0.0763 | 0.478 | 1.52 | 0.096 | 0.241 | 0.9 (inactive) | 0.32 | -0.133 | 0.455 (inactive)
C=C(/C(=C/C[C@@H](OC(C)=O)c1ccc(OCCO)cc1)c1cnc2ccccc2c1)C(C)C | 1.14 (inactive) | -0.342 | 15.4 (active) | 2.26 (inactive) | 1.79 (inactive) | 0.97 (inactive) | 0.853 | -2.99 (inactive) | -0.926 (inactive) | -2.24 | 2.72 | 1.39 | 1.25 | -0.924 | 0.559 | 2.07 | -1.27 (inactive) | -0.139 | -1.17 | 0.685 (inactive)
CC(C)C[C@@H]1NC(=O)[C@H]2C[C@@H](C(=O)NCCCCCCN(C)C)[C@@H](c3ccc(O)cc3)N2C1=O | -0.655 (inactive) | -0.0573 | 0.977 (inactive) | -0.116 (inactive) | -0.0599 (inactive) | -0.288 (inactive) | -0.384 | 0.193 (inactive) | 0.268 (inactive) | 0.0226 | -1.06 | -0.0009 | -0.59 | 0.235 | -1.28 | -0.438 | 0.186 (inactive) | 0.664 | -0.601 | -0.743 (inactive)
COc1cc2c(cc1OC)CN(C(=O)[C@H]1[C@@H]3C(=O)O[C@@H](c4ccccc4)[C@@H](c4ccccc4)N3[C@@H](c3ccc(O)cc3)[C@]13C(=O)Nc1ccc(C#CCNC(N)=O)cc13)CC2 | 0.595 (inactive) | 0.075 | 0.342 (inactive) | 0.137 (inactive) | -0.518 (inactive) | 0.335 (inactive) | 0.152 | 0.47 (inactive) | 0.732 (inactive) | 0.56 | -0.697 | 0.448 | 0.148 | 0.703 | 0.168 | -1.31 | 0.635 (inactive) | 0.22 | -0.222 | -0.0437 (inactive)
